Measurements taken from PubChem BioAssay (EPA / NIEHS).
“And” between values parts separate entries of the source, which are not always exact repeats. Identical values can stand only once. Inconclusive results are not listed. The source made the active and inactive calls. How the source made its calls, unless noted: active means hit-call score of the fitted dose curve at least 0.9, where 1 is the maximum; inactive means score below 0.9.

Key:
[1] = read-out: Thyroid Hormone Responsive (THRSP), THRSP (gene 7069); assay: LTEA_HepaRG_THRSP: Life Technologies and Expression Analysis (LTEA) Assay for Thyroid Hormone Responsive (THRSP) using HepaRG (AID 2283536); details: mRNA level, 48 h; actives raise or lower the signal
Outline: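 qRT-PCR read-out (Fluidigm TaqMan), housekeeping-normalized (ACTB/GAPDH/POLR2A). HepaRG, 48 h chemical exposure, 8-pt half-log series from 100 uM in 0.5% DMSO, duplicates. Bidirectional curve fit vs 0.5% DMSO baseline.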

[2] = read-out: UDP glucuronosyltransferase (UGT1A1), UGT1A1 (gene 54658); assay: LTEA_HepaRG_UGT1A1: Life Technologies and Expression Analysis (LTEA) Assay for UDP glucuronosyltransferase (UGT1A1) using HepaRG (AID 2283538); details: mRNA level, 48 h; actives raise or lower the signal
Outline: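 HepaRG, 48 h chemical exposure (top 100 uM, half-log 8-pt, 0.5% DMSO vehicle), duplicate wells; qRT-PCR (TaqMan, Fluidigm array) for UGT1A1 mRNA, housekeeping-normalized; bidirectional curve fit vs DMSO baseline.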

[3] = read-out: UDP glucuronosyltransferase (UGT1A6), UGT1A6 (gene 54578); assay: LTEA_HepaRG_UGT1A6: Life Technologies and Expression Analysis (LTEA) Assay for UDP glucuronosyltransferase (UGT1A6) using HepaRG (AID 2283539); details: mRNA level, 48 h; actives raise or lower the signal
Outline: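 Endpoint is UGT1A6 transcript induction or loss in a human liver cell line, quantified by TaqMan qRT-PCR 48 h after dosing. Concentrations ran from 100 uM downward in half-log steps in 0.5% DMSO; activity was fitted in both directions versus vehicle.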

[4] = read-out: X-box binding protein 1 (XBP1), XBP1 (gene 7494); assay: LTEA_HepaRG_XBP1: Life Technologies and Expression Analysis (LTEA) Assay for X-box binding protein 1 (XBP1) using HepaRG (AID 2283540); details: mRNA level, 48 h; actives raise or lower the signal
Outline: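 Human HepaRG monolayers receive test chemical for 48 h across an eight-point half-log series starting at 100 uM. XBP1 mRNA gain or loss is scored against DMSO by qRT-PCR.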

[5] = LTEA_HepaRG_LDH_cytotoxicity: Cytotoxicity Assessment in the Life Technologies and Expression Analysis (LTEA) Assay (AID 2283563; active means hit-call score of the fitted dose curve at least 0.9, where 1 is the maximum;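 on AC50: LDH activity released into spent culture medium as a marker of cell death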)
Outline: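 Human HepaRG hepatic cells are treated with test chemicals for 48 h at up to 100 uM in 0.5% DMSO. Cytotoxicity is scored from medium LDH against the vehicle control.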

[6] = read-out: Cellular tumor antigen p53 (Homo sapiens) (UniProt P04637); assay: LTEA_HepaRG_TP53: Life Technologies and Expression Analysis (LTEA) Assay for Tumor Protein P53 (TP53) using HepaRG (AID 2283537); details: mRNA level, 48 h; actives raise or lower the signal
Outline: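 TP53 transcript measured by qRT-PCR, normalized to three housekeeping genes, after 48 h treatment of human HepaRG cultures with chemicals from 100 uM downward in half-log steps (0.5% DMSO vehicle, serum-free induction medium). Up- or down-regulation fitted against DMSO.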

[7] = TOX21_p53_BLA_p3_viability: Viability Assessment in the Tox21 HCT-116 p53 Agonism Beta-lactamase Assay, Phase 3 (AID 2283593; active means hit-call score of the fitted dose curve at least 0.9, where 1 is the maximum;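 further: cells exposed to compound for 16 h before reading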)
Outline: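 HCT116 cells, 4000/well, dosed 5 h after plating by pin transfer (217-fold dilution from DMSO stock) and incubated 16 h at 37C, 5% CO2. Viability read as ATP luminescence with CellTiter-Glo after 30 min at room temperature.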

[8] = target: Cellular tumor antigen p53 (Homo sapiens) (UniProt P04637); assay: TOX21_p53_BLA_p3_ratio: Tox21 HCT-116 p53 Agonism Beta-lactamase Assay, Ratio, Phase 3 (AID 2283596; active means hit-call score of the fitted dose curve at least 0.9, where 1 is the maximum)
Chain of Cellular tumor antigen p53 (Homo sapiens) (P04637 whole entry, looked up): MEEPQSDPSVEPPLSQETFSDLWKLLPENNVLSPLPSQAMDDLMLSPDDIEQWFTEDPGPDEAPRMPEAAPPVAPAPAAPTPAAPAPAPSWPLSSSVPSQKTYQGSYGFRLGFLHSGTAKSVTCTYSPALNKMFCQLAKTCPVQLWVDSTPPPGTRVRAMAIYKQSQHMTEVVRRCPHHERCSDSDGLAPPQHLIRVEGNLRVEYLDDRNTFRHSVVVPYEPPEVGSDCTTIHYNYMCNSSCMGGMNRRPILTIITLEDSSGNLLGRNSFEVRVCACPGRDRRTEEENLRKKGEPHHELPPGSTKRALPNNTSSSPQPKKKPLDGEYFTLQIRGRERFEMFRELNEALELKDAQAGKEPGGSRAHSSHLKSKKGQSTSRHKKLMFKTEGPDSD
Outline: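 Cells were seeded at 4000/well, rested 5 h at 37C, then dosed with DMSO compound solutions (217-fold dilution) for 16 h. CCF4-AM substrate was loaded for 2 h at room temperature, and the 460/530 nm emission ratio was fitted for gain of signal versus DMSO.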

[9] = target: Cellular tumor antigen p53 (Homo sapiens) (UniProt P04637); assay: TOX21_p53_BLA_p2_ratio: Tox21 HCT-116 p53 Agonism Beta-lactamase Assay, Ratio, Phase 2 (AID 2283592; active means hit-call score of the fitted dose curve at least 0.9, where 1 is the maximum)
Outline: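 Cleaved-to-uncleaved substrate ratio (460 vs 530 nm) measured in HCT116 cells with an inducible beta-lactamase reporter linked to p53 activity. Compounds incubated 16 h at 37C before 2 h room-temperature CCF4-AM loading.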

[10] = ATG_XTT_Cytotoxicity: Cytotoxicity Assessment in the Attagene TRANS-FACTORIAL HepG2 Assay (AID 2283584; active means hit-call score of the fitted dose curve at least 0.9, where 1 is the maximum)
Outline: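 Transfect HepG2 with GAL4-UAS reporter units, dose compound, incubate 24 h, then measure viable cell number by XTT. Fit concentration response against DMSO baseline.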

Measured: AC50

S=C([S-])NCCNC(=S)[S-].[Mn+2]
active: [1] 0.835 µM | [2] 2.75 µM | [3] 3.64 µM | [4] 3.17 µM | [5] 3.77 µM

CCCCOCCOCCOCc1cc2c(cc1CCC)OCO2
inactive: [3] | [4] | [5]
active: [1] 10.7 µM | [2] 3.72 µM

CCCCOC(=O)[C@@H](C)Oc1ccc(Oc2ccc(C(F)(F)F)cn2)cc1
inactive: [1] | [6] | [2] | [3] | [4] | [5] | [7] | [8]

CCOC(=O)NCCOc1ccc(Oc2ccccc2)cc1
inactive: [2] | [3] | [4] | [7] | [8]
active: [1] 75.8 µM | [6] 82.8 µM | [5] 82.2 µM | [9] 38.1 µM

CCCN(CCC)c1c([N+](=O)[O-])cc(C(F)(F)F)c(N)c1[N+](=O)[O-]
active: [1] 22.5 µM | [2] 6.48 µM | [4] 28.9 µM | [9] 37.8 µM | [7] 44.7 µM | [8] 81.1 µM
inactive: [6] | [3] | [5]

S=C(S)NCCNC(=S)S.[Mn+2].[S-]C([S-])=NCCN=C([S-])[S-].[Zn+2]
inactive: [10]
active: [1] 699 nM and 352 nM and 513 nM | [2] 1.25 µM and 1.46 µM and 1.2 µM | [3] 2.12 µM and 1.74 µM | [4] 908 nM and 953 nM | [5] 1.58 µM and 1.57 µM and 1.84 µM

N#CSCSc1nc2ccccc2s1
active: [1] 77.7 µM | [5] 75 µM
inactive: [2] | [3] | [4] | [10]

COc1c(Cl)ccc(Cl)c1C(=O)O
inactive: [1] | [2] | [3] | [4] | [5]

CCSC(=O)N(CC(C)C)CC(C)C
inactive: [1] | [6] | [2] | [3] | [4] | [5] | [8]

CCCOC(=O)c1ccc(C(=O)OCCC)nc1
inactive: [1] | [6] | [2] | [3] | [4] | [5] | [7] | [8]

Cc1nn(C)c(Oc2ccccc2)c1C=NOCc1ccc(C(=O)OC(C)(C)C)cc1
active: [1] 3.57 µM | [6] 6.96 µM | [2] 2.29 µM | [3] 1.61 µM | [5] 8.6 µM | [9] 0.0043 µM
inactive: [4] | [7] | [8]

CCNc1nc(N)nc(Cl)n1
active: [2] 1.03 µM
inactive: [1] | [6] | [3] | [4] | [5] | [9] | [8]

OB(O)O
inactive: [1] | [6] | [2] | [3] | [4] | [5] | [9] | [8]

COC(=O)c1ccccc1C(=O)O
inactive: [1] | [6] | [2] | [3] | [4] | [5] | [8]
